In all, about 140,000 compounds went through this assay and about 300 (0.21%) were called active.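 Rule for the calls: active = z-score above 3 at both the 24 hr and the 30 hr optical density reads; inactive = the rest, inconclusive results apart.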 This excerpt belongs to a sample that is enriched for actives.
Experiment: restorers of sdo1-deficient yeast growth – S. cerevisiae, bone marrow failure model, primary screen (AID 817);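 note: z-score against mean and SD of all compound wells on the same plate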
Details: S. cerevisiae sdo1-depleted JHY4D growth rescue, at 10 µM, stronger effect = higher value, pdr5 snq2 efflux-pump mutant strain
[1] = OD600, measured here: growth rescue at 24 h

Structure (SMILES)	z-score (OD600 30 h)	z-score [1]
C#CCOCCOCCOCCNc1nc(N2CCN(C(=O)[C@H](C(C)C)n3cc(CCO)nn3)CC2)nc(N2CCN(C(=O)[C@H]([C@@H](C)CC)n3cc(CCCN=C(N)N)nn3)CC2)n1	1.22 (inactive)	1.32
CCOC(=O)C1=C(C)Nc2nc3ccccc3n2C1c1cccs1 (stereo not given)	-0.33 (inactive)	0.25
O=C(COC(=O)/C=C/c1cccc(Cl)c1)NCCc1ccccc1	3.39 (active)	3.67
COC(=O)c1ccc(NC(=O)CSc2nncc3ccc(OC)c(OC)c23)cc1	-1.41 (inactive)	-0.89
Cc1ccc(C(=O)c2ccc(N3CCN(C)CC3)c([N+](=O)[O-])c2)cc1	1.82 (inactive)	1.21
Cc1c(Cl)cccc1NC(=O)Nc1ccc(C(=O)N2CCCC2)cc1	0.9 (inactive)	-0.18
O=c1[nH]c2ccccc2s1	0.98 (inactive)	1.68
O=C(COC(=O)/C=C/c1nc2ccccc2s1)Nc1ccccc1Oc1ccccc1	-0.21 (inactive)	0.04
Cc1ccc(Sc2ccncc2S(N)(=O)=O)cc1	1.59 (inactive)	0.76
Cc1ccc(N=C2NC(=O)c3cccc([N+](=O)[O-])c32)cc1	0.32 (inactive)	0.33
CC(C)=C(NC(=O)c1ccccc1)C(=O)N/N=C(\C)c1ccccc1O	1.49 (inactive)	2.26
O=C(COC(=O)c1ccc(Oc2ccccc2)cc1)Nc1nnc(-c2ccccc2)o1	0.36 (inactive)	-0.67
CC(C)NC(=S)N1CCN(S(C)(=O)=O)CC1	0.56 (inactive)	0.03
O=C(CSc1nc2ccccc2c(=O)n1CCCO)N1CCc2ccccc21	-1.29 (inactive)	-0.81
O=S(=O)(/N=C(/Nc1ccccn1)c1ccccc1)c1ccc(Cl)cc1	5.14 (active)	4.98
CCCCNC(=O)CSc1nc2ccc(NC(=O)CSc3nnc(N)s3)cc2s1	0.08 (inactive)	-0.52
CCC(=O)Nc1nc(OC)cc(OC)n1	0.5 (inactive)	-0.32
CCOC(=O)C(C)Sc1nnc(CSc2nc3nc(C)cc(C)n3n2)o1 (stereo not given)	0.4 (inactive)	0.13
Cc1ccc2[nH]c(C(=O)O)c(NC(=O)c3ccccc3[N+](=O)[O-])c2c1	1.28 (inactive)	1.83
CN(C)C(=O)c1ccc2c(c1)C1C3CCC(C3)C1C(c1ccccc1)N2 (stereo not given)	-0.71 (inactive)	-0.66
COc1ccc2c(Cl)c(-c3nnco3)sc2c1	-1.26 (inactive)	-0.79
CCCn1c(C)cc(/C=C(\C#N)C(=O)OCC(=O)Nc2cc(OC)c(OC)c(OC)c2)c1C	-0.22 (inactive)	-0.65
Cc1ccc(S(=O)(=O)N2CCC(C(=O)N[C@@H](C)C(=O)NCc3ccco3)CC2)cc1	1.22 (inactive)	0.16
CCOC(=O)CNC(=O)/C=C/c1c(Cl)cccc1Cl	-0.54 (inactive)	-0.72
N/C(=N\OC(=O)N1c2ccccc2Sc2ccccc21)c1ccc(Br)cc1	-1.34 (inactive)	-1.41
O=C(N/N=C\c1ccc(Br)cc1)c1ccc(Cn2cccn2)o1	0.87 (inactive)	-0.05
COc1ccc2c(c1)C(SCC(=O)NCc1ccccc1)CC(C)(C)O2 (stereo not given)	-0.16 (inactive)	-0.58

Structure (SMILES)	z-score (OD600 30 h)	z-score [1]
COc1cc(OC)c(-n2cc(-c3ccc(Cl)cc3)[nH]c2=O)cc1Cl	0.21 (inactive)	1.29
COc1ccccc1OCc1ccc(C(=O)N2CCN(C)CC2)o1	0.86 (inactive)	0.24
CC[C@H]1OC(=O)[C@H](C)[C@@H](O[C@H]2C[C@@](C)(OC)[C@@H](O)[C@H](C)O2)[C@H](C)[C@@H](O[C@@H]2O[C@H](C)C[C@H](N(C)C)[C@H]2O)[C@](C)(O)C[C@@H](C)[C@@H]2N[C@@H](COCCOC)O[C@H]([C@H]2C)[C@]1(C)O	2.24 (inactive)	2.51
CCCc1cc(=O)[nH]c(SCC(=O)N2CCN(S(=O)(=O)c3ccc(C)cc3C)CC2)n1	0.64 (inactive)	0.59
COc1ccc(NC(=S)NC2CCS(=O)(=O)C2)cc1 (stereo not given)	-0.13 (inactive)	-0.11
C/C(=N\NC(=O)c1ccc(NS(=O)(=O)c2cccs2)cc1)c1ccc2ccccc2c1	0.3 (inactive)	0.75
COc1cc(/C=C/C(=O)OCC(=O)Nc2cccc(Oc3ccccc3)c2)ccc1O	-0.4 (inactive)	0.4
O=C(NC(=S)NC1CCSC1=O)c1ccccc1F (stereo not given)	1.34 (inactive)	0.37
COc1ccc(C2Nc3ccccc3C(=O)N2c2ccc(Cl)cc2)cc1Cn1cc([N+](=O)[O-])cn1 (stereo not given)	-0.41 (inactive)	-0.21
NC(=O)CCC(NS(=O)(=O)c1ccc(Cl)cc1)C(=O)NCc1ccccc1Cl (stereo not given)	-0.28 (inactive)	-1.21
COc1cc(CC(=O)N/N=C/c2ccccc2)c([N+](=O)[O-])cc1OC	0.66 (inactive)	0.79
CCc1ccccc1NC(=O)CN(C)C(=O)COc1ccc(C)nc1[N+](=O)[O-]	-0.39 (inactive)	-0.24
NC(=S)N/N=C/c1coc2cc(Cl)ccc2c1=O	-1.25 (inactive)	-1.16
Cc1sc2nc(CC(N)=O)[nH]c(=O)c2c1-c1ccccc1	0.91 (inactive)	0.6
COc1ccc(NC(=O)CC2C(=O)OCC3CCCCN32)cc1Cl (stereo not given)	0.14 (inactive)	-0.04
CC(Oc1ccccc1F)C(=O)NN (stereo not given)	-0.12 (inactive)	-0.98
C=CCOc1c(Br)cc(/C=N\n2nnnc2N)cc1OC	0.16 (inactive)	0.27
Cc1ccc(S(=O)(=O)/N=C(/Nc2ccccn2)c2ccc(Cl)cc2)cc1	-1.04 (inactive)	-0.87
COc1ccc(C(=O)NNS(=O)(=O)c2ccc(C)cc2)cc1	-0.36 (inactive)	-1.37
COc1ccc(C(C[N+](=O)[O-])n2nc(C)cc2C)cc1 (stereo not given)	-2.03 (inactive)	-0.33
COCCOC(=O)c1c(C)oc2cc(Br)c(OCC(N)=O)cc12	0.6 (inactive)	0.18
COCCn1c(=O)[nH]c(=O)c2cc(C(=O)c3cc(OC)ccc3O)cnc21	0.16 (inactive)	0.23
CCc1cccc(CC)c1NC(=S)NCc1ccc2[nH]c(C)cc2c1	-0.04 (inactive)	0.97
Cc1ccc(S/C(=N\S(=O)(=O)c2ccc(Cl)cc2)c2ccccc2)cc1	-0.79 (inactive)	-1.13
Cc1cc(-c2csc(N)n2)c(C)n1-c1ccccc1	0.37 (inactive)	0.28
Cc1ccc(C(=O)CNc2ccc(F)cc2)cc1	0.78 (inactive)	-0.09
CCOC(=O)C1CCN(C(=O)c2ccccc2N(C)S(=O)(=O)c2ccccc2)CC1	0.01 (inactive)	-0.21

Structure (SMILES)	z-score (OD600 30 h)	z-score [1]
CCCNC(=O)NC(=O)COC(=O)CC(NC(N)=O)c1ccc(Cl)cc1 (stereo not given)	1.01 (inactive)	0.32
C=CCN(c1ccc(C(=O)Nc2cc(C)cc(C)c2)cc1)S(C)(=O)=O	-0.5 (inactive)	-0.78
COC(=O)c1onc(-c2c(OC)cc(OC)cc2OC)c1C(=O)OC	0.49 (inactive)	0.26
CCCCC(=O)N/N=C(\C)CC(=O)Nc1cc(Cl)ccc1OC	0.09 (inactive)	-0.2
Cc1cccc(C(=O)OCC(=O)Nc2sc3c(c2C#N)CCC3)c1	1.54 (inactive)	1.79
COc1ccc(C2=NN(C(=O)c3cccnc3)C(c3ccccc3)C2)cc1 (stereo not given)	-0.64 (inactive)	-0.53
c1cncc(-c2nnc3n2C2(CCCCC2)Cc2ccccc2-3)c1	-0.05 (inactive)	-0.69
COc1ccc(OCC(O)CNC(=O)Nc2ccc(Cl)cc2)cc1 (stereo not given)	0.9 (inactive)	0.68
CCC1CCCCN1C(=S)Nc1ccc(C(C)=O)cc1 (stereo not given)	-0.29 (inactive)	-0.44
COC(=O)c1cc(C(=O)N(Cc2ccccc2)c2ccccn2)cc([N+](=O)[O-])c1	-0.07 (inactive)	-0.08
C=CCNC(=O)c1ccccc1NC(=O)c1ccc(Cl)c(S(=O)(=O)Nc2cccc(C)c2C)c1	-0.47 (inactive)	0.23
CC(=O)NS(=O)(=O)c1ccc(NC(=O)C2C3C=CC(C3)C2C(=O)O)cc1 (stereo not given)	-0.71 (inactive)	-0.47
Cc1[nH]c2ccccc2c1C(=O)CSCC(=O)O	10.5 (active)	8.73
Cc1ccc(C)c(NC(=O)CCC(=O)NNC(=O)c2cccs2)c1	0.52 (inactive)	-0.15
O=C(N/N=C/c1ccc2c(c1)OCO2)c1ccc(Cn2cc([N+](=O)[O-])cn2)o1	0.69 (inactive)	-0.21
Cc1ccc(Nc2ccc(C(N)=O)cc2[N+](=O)[O-])cc1	0.35 (inactive)	0.28
Cc1ccc(/C=N/NC(=O)CNC(=O)COc2ccccc2)o1	1.11 (inactive)	1.1
Cc1ccc(S(=O)(=O)C2C(=O)NC3(C)CC2c2ccccc2O3)cc1 (stereo not given)	0.78 (inactive)	0.14
COc1ccc(-c2csc(NC(=O)COC(=O)c3ccc(Br)o3)n2)cc1	1.63 (inactive)	1.52
COc1ccc(/C=C/C(=O)OCC(=O)NCc2cccs2)cc1OC	1.04 (inactive)	0.67
CC(C)CCNC(=O)c1cccnc1Sc1ccccc1	0.7 (inactive)	0.32
Cc1cccc(Nc2nc3c(S(=O)(=O)c4ccccc4)nnn3c3ccccc23)c1C	2.09 (inactive)	3.12
CCN(CC)S(=O)(=O)c1cc([N+](=O)[O-])ccc1N=Nc1c(O)n(C)c2ccccc12	-0.62 (inactive)	0.64
O=C(NC(=S)Nc1ccc2oc(=O)ccc2c1)c1ccc(-c2cccc(Cl)c2Cl)o1	-0.64 (inactive)	0.44
Cc1cccc2cc(CN(Cc3cccs3)C(=S)NCc3ccco3)c(=O)[nH]c12	-0.84 (inactive)	-0.86
COc1cccc(NC(=O)CN(C)S(=O)(=O)c2ccc(C)cc2)c1	-1.24 (inactive)	-0.78

Source: PubChem BioAssay AID817 (Emory University Molecular Libraries Screening Center, 2007)
